This is a sample that favours compounds with a hit; in the whole collection about 19% have one here.
HT1080-NT tox: kills 2HG-producing HT-1080-NT fibrosarcoma cells; HT-1080-NT fibrosarcoma viability, CellTiter-Glo ATP luminescence, 48 h; Potency, µM (series often up to 46.1 µM), inactives show top-dose activity, negative = less viability, most hits filed as cytotoxic; actives 1.6% (n = 360,000); AID 686970;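 also: NT is the 2HG producing partner of a matched IDH1 knockdown line; 0% = DMSO-treated cells and -100% = media-only wells without cells; nearly all actives have a fitted effect of over 55% in size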
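Luminescent CellTiter-Glo readout after 48 hours of compound exposure at 37 degrees C defined viability of HT-1080-NT cells. Activity was normalized to DMSO wells and cell-free media wells; concentration-response curves were fitted and assigned curve classes.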
HT1080 IDH1KD tx: toxicity to HT-1080 IDH1 knockdown cells (counter line). HT-1080 IDH1 knockdown viability, ATP luminescence, 48 h. actives 2% (n = 360,000). Potency, µM (highest dose often 46.1 µM), without a hit: at the top dose activity, negative = toxicity, usual class: cytotoxic;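 also: 0% = DMSO wells and -100% = cell-free medium wells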
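CellTiter-Glo luminescence after 48 h compound exposure at 37 degrees C of IDH1-knockdown HT-1080 cells in 5% FBS RPMI. %Activity scaled between DMSO wells and cell-free media wells, with curves fitted and assigned curve classes.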
KB-V1 MDR tox: KB-V1 MDR subline cytotoxicity | KB-V1 MDR cells viability, CellTiter-Glo, 72 h | Potency, µM (series often up to 46.1 µM), usual class: cytotoxic | actives 3.4% (n = 400,000); also: nearly all actives have a fitted effect of over 60% in size
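Cytotoxicity toward P-gp-expressing KB-V1 cells was determined as loss of CellTiter-Glo luminescence after 72 h at 37 degrees C. Compounds were tested in quantitative HTS format across a concentration range, with curves fitted to normalized data.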
TDP1 cell noCPT: qHTS for Inhibitors of human tyrosyl-DNA phosphodiesterase 1 (TDP1): qHTS in cells in absence of CPT. Potency, µM (doses to about 46.2 µM), for the others: at the highest dose activity change, negative = growth inhibition, hits mostly inhibitors. actives 15% (n = 420,000). DT40 Tdp1-/- hTDP1 cells, no CPT, ATP luminescence, 48 h; also: nearly all actives have a fitted effect of over 55% in size
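Chicken DT40 Tdp1-/- cells stably complemented with human TDP1 were seeded at 400 cells/well with DMSO in place of 20 nM camptothecin. After compound pinning, cells grew at least 48 hr at 37 °C; viability read by CellTiter-Glo luminescence.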
TDP1 cell CPT: growth inhibition of DT40 Tdp1-/-;hTDP1 cells with camptothecin (screen for TDP1 inhibitors) | chicken DT40 Tdp1-/-;hTDP1 cells + 20 nM CPT, ATP luminescence, 48 h | Potency, µM (doses to about 46.2 µM), for the others: at the top dose activity change, negative = growth inhibition, hits mostly inhibitors | actives 12% (n = 420,000); also: nearly all actives have a fitted effect of over 55% in size
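Chicken DT40 Tdp1-/- cells stably complemented with human TDP1 were seeded at 400 cells/well in medium containing 20 nM camptothecin, exposed to pin-transferred compounds, and grown at 37 °C for at least 48 hr. Viability was read as ATP luminescence.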
KB-3-1 tox: KB-3-1 parental cell cytotoxicity; KB-3-1 viability, CellTiter-Glo ATP luminescence, 72 h; Potency, µM (titrated, usually from 46.1 µM), actives largely listed as cytotoxic; actives 1.4% (n = 400,000); AID 1347075; also: nearly all actives have a fitted effect of over 60% in size
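KB-3-1 cells, DMEM (no phenol red) + 10% FBS; compound by pin transfer, 72 h, 37 °C. Readout: CellTiter-Glo luminescence after 10 min. Data normalized, curve-fitted.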
* marks the source's active call; other numbers are inactive results; i = inactive; ? = inconclusive; . = not tested or not shown; [ ] = remark or other dose. Calls follow the shape of the dose curve; as a rule, active = well fitted curve in the direction sought with a large enough effect; inconclusive = small, poorly fitted or top-dose-only effect, or another doubt; inactive = no such curve, though single readings can be large; an effect the other way counts as inactive or inconclusive. Unless noted, % is scaled to controls: 0 for no effect and ±100 for the full control effect; potency is read from the fitted curve at half-maximal effect.

SMILES	HT1080-NT tox	HT1080 IDH1KD tx	KB-V1 MDR tox	TDP1 cell noCPT	TDP1 cell CPT	KB-3-1 tox
CCOC(=O)N1CCN(Cc2nc3cc(NC(=O)c4ccccc4Cl)ccc3n2C(C)C)CC1	.	.	.	1.5µM*	1.5µM*	.
COc1cc(/C=C/C(=O)NCCc2ccc(S(N)(=O)=O)cc2)ccc1OCC#N	7%	8%	i	-29%	18µM*	i
CCOC(=O)C(Cc1ccccc1)NC(=O)CCc1c(C)nc2ncnn2c1C (stereo not drawn)	-1%	-3%	i	-16%	?	i
COc1ccc(CC2(CO)CCN(S(=O)(=O)c3cccc4cccnc34)CC2)cc1	4%	5%	i	1%	-6%	i
CCOc1ccc2cc(S(=O)(=O)N3CCN(C)CC3)ccc2c1	-5%	-1%	i	23µM*	?	i
O=C(c1ccc(S(=O)(=O)N2CCC(c3nc4ccccc4s3)CC2)cc1)N1CCCCC1	1%	4%	i	-19%	-14%	i
CC(C)C(NC(=O)c1ccccc1)C(=O)OCc1cc([N+](=O)[O-])cc2c1OCOC2 (stereo not drawn)	-2%	-8%	i	12µM*	15µM*	i
COc1ccc(C2CC(=O)c3c([nH]c(C(=O)OC(C)C)c3C)C2)cc1OC (stereo not drawn)	0%	0%	2.6µM*	21µM*	23µM*	i
C=Cc1c(C)c2cc3nc(cc4[nH]c(cc5nc(cc1[nH]2)C(C)=C5CCC(=O)OC)c(CCC(=O)O)c4C)[C@@]1(C)C3=CC=C(C(=O)OC)[C@H]1C(=O)OC	.	.	.	1%	-2%	.
Cc1ccc(NC(=O)c2ccc(NC(=O)N3CCSc4ncccc43)cc2)c(Cl)c1	.	.	i	?	?	i
COc1ccc(CCNCc2ccc(-c3ccccc3)cc2)cc1OC	23µM*	23µM*	?	23µM*	?	i
CN1C(=O)[C@H]2[C@@H](c3ccc(C(F)(F)F)cc3)N[C@]3(CCCN(Cc4ccc(C(F)(F)F)cc4)C3=O)[C@H]2C1=O	-13%	-19%	i	18µM*	23µM*	i
O=C(Oc1cc(=O)oc2ccccc12)c1ccccc1	16µM*	16µM*	i	2.3µM*	2.6µM*	5.2µM*
Cc1cccc(C)c1NC(=O)NCc1ccco1	0%	0%	i	-7%	-8%	i
CC(=O)Nc1ccc(NC(=O)C2CCCN2S(=O)(=O)c2ccc3c(c2)CCCC(=O)N3)cc1 (stereo not drawn)	.	.	?	-1%	-12%	i
Cc1ccc(S(=O)(=O)Nc2cccc(C(=O)NCc3cccnc3)c2)cc1F	?	6.5µM*	i	4.6µM*	?	7.3µM*
O=C(NCCCN1CCC(Cc2ccccc2)CC1)C1CC(=O)N(C2CCCCCC2)C1 (stereo not drawn)	2%	-7%	i	26µM*	?	i
COC(=O)c1[nH]c2cc(C)ccc2c1NC(=O)CN1CCCc2ccccc21	-4%	-2%	i	26µM*	?	i
CCCCCCCC(=O)CC[C@@H]1[C@@H](C/C=C\CCCC(=O)OC(C)C)[C@@H](O)C[C@H]1O	.	.	.	7.5µM*	7.5µM*	.
O=C(O)c1cccc(S(=O)(=O)N2CCc3ccccc3C2)c1	11%	11%	?	-3%	-2%	i
Cc1ccc(S(=O)(=O)c2nnn3c2nc(NCCc2ccccc2)c2sccc23)cc1	.	.	?	?	16µM*	i
OC[C@@H]1CN(Cc2ccc(F)cc2)C[C@H](n2cnc3c(N4CCN(c5ccccc5)CC4)ncnc32)O1	?	?	?	10µM*	18µM*	?
Cc1ccc(NC(=S)NCCc2c[nH]c3ccccc23)cc1	-13%	?	i	23µM*	?	i
COc1ccc(-n2cnc3sc4c(c3c2=O)CCCC4)cc1	1%	-17%	16µM*	?	?	i
C=CC[C@@H](CC(=O)N(CCO)Cc1ccccc1)C(=O)N[C@@H](COC(=O)[C@@H](CC=C)Cc1ccc(F)cc1)Cc1c[nH]c2ccccc12	?	?	?	16µM*	?	?
SMILES	HT1080-NT tox	HT1080 IDH1KD tx	KB-V1 MDR tox	TDP1 cell noCPT	TDP1 cell CPT	KB-3-1 tox
CC(C)(C)NC(=O)NC(=O)CSc1ncc(C(F)(F)F)cc1Cl	10%	-4%	13µM*	-27%	-23%	i
O=C(CS(=O)c1ccc(Br)cc1)N1CCOCC1 (stereo not drawn)	5%	13%	i	-3%	24%	i
C=CCOC(=O)Nc1nc(CCNC(=O)OC(C)(C)C)c(C(=O)O)s1	8%	9%	i	7%	12%	i
CCCN1C(=O)C2(c3ccccc31)c1c(oc3cc(C)c(C)cc3c1=O)C(=O)N2CCCOC (stereo not drawn)	.	.	i	?	?	i
COc1cc(C(C)=O)ccc1OCCCOc1cccc2cccnc12	-18%	-19%	?	?	18µM*	i
CN(CCNC(=O)c1ccc(N2CCCC2=O)cc1)CCc1ccccc1	17%	10%	i	-8%	-5%	i
C[n+]1cccc2cccc([O-])c21	-11%	6%	i	-22%	-14%	i
COC(=O)[C@]12CCCCC=C1N(CCC1=CCCCC1)C(=O)[C@H](CC(=O)NCCCN1CCCC1=O)C2	0%	?	i	?	?	i
COc1ccc2cnn(-c3ccccc3C)c(=O)c2c1OC	-12%	-8%	i	7.3µM*	10µM*	i
Cc1ccc(Sc2ccc(N)cn2)cc1	-7%	1%	i	-9%	-2%	i
CCNC(=O)c1ccc(=O)n(Cc2ccc(Cl)cc2Cl)c1	-7%	-10%	?	-25%	-19%	i
CC(C)CN1C(=O)c2ccc(C(=O)Nc3ccc(OCC(=O)O)cc3)cc2C1=O	13%	7%	i	-1%	-6%	i
O=c1c2ccccc2nnn1CSc1ccc2c(c1)OCCO2	-2%	-10%	23µM*	-21%	3%	i
C/C(=N\Nc1nc(N2CCCCC2)nc(N2CCOCC2)n1)c1ccccc1O	?	18µM*	16µM*	21µM*	?	?
N=C1C(c2nc(-c3ccc(Cl)cc3)cs2)=C(O)CN1NC(=O)c1ccc(O)cc1	1%	-7%	i	-24%	0%	i
Cc1cccc(-n2c(SCC(=O)NCc3ccco3)nc3ccccc3c2=O)c1	-22%	?	10µM*	?	10µM*	i
CCOc1ccccc1CNC(=O)CCCn1c(=O)c2cccn2c2ccc(F)cc21	.	.	.	12µM*	?	.
